{
  "source": "PubChem BioAssay (NCI)",
  "note": "Values joined by “and” are separate entries in the source; they are usually repeats but may differ in a detail not shown here. Equal values may be shown once. This is part of a sample that, as a whole, favours compounds with a hit. Of some 83,000 tested, about 20% had one in any assay.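 The endpoint reported here, percent growth, reads 100 for growth as untreated, 0 for no net growth and -100 for all cells dead.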 Unmarked numbers belong to inactive results. Active and inactive are the calls of the source.",
  "data": [
    {"tested_on": "OVCAR-3 ovarian", "assay": "NCI-60 one-dose screen, 48 h (100 = growth as untreated, 0 = no growth, -100 = all killed)", "conditions": "10 µM unless noted", "procedure": "Growth inhibition of the OVCAR-3 human tumor cell line is measured as a screen for anti-cancer activity. Cells are grown in 96 well plates and exposed to the test compound for 48 hours. Compounds are tested at a single concentration, which is 10^-5 M for most compounds. The reported endpoint is percent growth (GI% or GIPRCNT), where numbers from 0 - 100% represent growth inhibition, and numbers from -100% - 0 represent cell death. For example, a value of 40 represents 60% growth inhibition. A value of 0 means no net growth occurred over the course of the experiment. A value of -40 indicates 40% of cells at the beginning of the experiment died by the end of the experiment. A value of -100 means all cells are dead at the end of the experiment.\nNCI-60 Human Tumor Cell Lines Screen was performed using the standard one-dose NCI protocol, which is described in more detail at https://dtp.cancer.gov/discovery_development/nci-60/default.htm.\nCompounds with GIPRCNT values below 10 were considered active. Activity score was based on GIPRCNT using the following formula: […]\nScore is 0 for GIPRCNT values of 100 or above, 50 for GIPRCNT values of 0, and 100 for GIPRCNT values of -100.", "values": [
      {"smiles": "CCCCCC/C=C1\\CCC(CN2CCCC2)C1=O", "note": "(stereo not given)", "growth": "103%"},
      {"smiles": "COc1cc(/C=C2\\SC(=S)N(/C=C/c3nc4ccccc4[nH]c3=O)C2=O)cc(OC)c1OC", "growth": "89.4%"},
      {"smiles": "COc1cc([C@@H]2c3cc4c(cc3[C@H](OC3OC5COC(c6ccccc6)OC5C(O)C3O)[C@H]3COC(=O)[C@H]23)OCO4)cc(OC)c1OC", "note": "(stereo not given in full)", "growth": "61.8%"},
      {"smiles": "O=C1C=Cc2ccccc2/C1=C/c1nc(-c2ccccc2)oc1O", "growth": "91.6%"},
      {"smiles": "COc1cc(NC(=O)C2=C(C)NC(C)=C(C(=O)Nc3cc(OC)c(Cl)cc3OC)C2c2cccc([N+](=O)[O-])c2)c(OC)cc1Cl", "growth": "32.3%"},
      {"smiles": "CCOC(=O)c1[nH]c(C#N)c(C(=O)OCC)c1C", "growth": "114%"},
      {"smiles": "Cc1nc([N+](=O)[O-])c(Sc2nncc(-c3ccccc3)n2)n1C", "growth": "78.5%"},
      {"smiles": "OC(c1cc(C23CC4CC(CC(C4)C2)C3)nc2c(Cl)cc(Cl)cc12)C1CCCCN1", "note": "(stereo not given)", "growth": "-89.9% (active)"},
      {"smiles": "O=C1C=CC(=O)N1c1ccccc1", "growth": "1.28% (active)"},
      {"smiles": "COc1cc(/C=C/C(=O)CC(=O)/C=C/c2ccc(O)c(OC)c2)ccc1O", "growth": "37.3%"},
      {"smiles": "O=C(Cc1nc2cc(Cl)c(Cl)cc2nc1CC(=O)c1cccnc1)c1cccnc1", "growth": "78.5%"},
      {"smiles": "NNc1ccc(Cl)cc1Cl", "growth": "87.4%"},
      {"smiles": "Nc1nc2ncc(CNc3ccc(C(=O)NC(CCC(=O)NC(CCC(=O)NC(CCC(=O)NC(CCC(=O)NC(CCC(=O)O)C(=O)O)C(=O)O)C(=O)O)C(=O)O)C(=O)O)cc3)nc2c(=O)[nH]1", "note": "(stereo not given)", "growth": "118%"},
      {"smiles": "O=C(NNc1ccccc1)OCc1ccccc1", "growth": "91.4%"},
      {"smiles": "NNc1cccc([N+](=O)[O-])c1", "growth": "100%"},
      {"smiles": "OCCOSCCO", "growth": "120%"},
      {"smiles": "CCCCCCN(CCCCCC)CCCNc1nccc2ccccc12", "growth": "-6.31% (active)"},
      {"smiles": "O=C/C=C/c1ccc([N+](=O)[O-])cc1", "growth": "104%"},
      {"smiles": "O=C(Nc1cccc(C(F)(F)F)c1)Oc1ccc(Cl)c2cccnc12", "growth": "-56.3% (active)"},
      {"smiles": "S=C(SSC(=S)N1CCOCC1)N1CCOCC1", "growth": "74.6%"},
      {"smiles": "COC1CC(C)C(OC)c2cc(O)cc(c2O)NC(=O)/C(C)=C/C=C\\C(C)C(OC(N)=O)/C(C)=C\\C(C)C1OC", "note": "(stereo not given)", "growth": "20.2%"},
      {"smiles": "CSc1nc(C)c(C(=O)CCN2CCN(c3ccccn3)CC2)s1", "growth": "104%"},
      {"smiles": "Cc1cc(Br)c2nsnc2c1[N+](=O)[O-]", "growth": "57%"},
      {"smiles": "O=[N+]([O-])c1ccc(Oc2ccccc2Cl)c([N+](=O)[O-])c1", "growth": "94.1%"},
      {"smiles": "O=C1C=C(Cl)C(=O)c2ccccc21", "growth": "89.8%"},
      {"smiles": "NC(=S)N/N=C/c1ncccc1O", "growth": "27.7%"},
      {"smiles": "O=[N+]([O-])CC(O)c1ccccc1", "note": "(stereo not given)", "growth": "121%"},
      {"smiles": "CCCOS(=O)(=O)c1ccccc1", "growth": "107%"},
      {"smiles": "CCCCCCCCCCCCCCCc1ccc(C(=O)C[n+]2ccccc2)cc1", "growth": "-93.1% (active)"},
      {"smiles": "CCCC[n+]1c(/C=C\\c2c(OC)cc(OC)cc2OC)ccc2ccccc21", "growth": "-16.7% (active)"},
      {"smiles": "CC1(O)CCCCCC1", "growth": "103%"},
      {"smiles": "OC(c1cc(-c2ccc(C(F)(F)F)cc2)nc(C(F)(F)F)c1)C1CCCCN1", "note": "(stereo not given)", "growth": "-70.3% (active) and -68.3% (active) and 8.69% (active)"},
      {"smiles": "O=C(Cc1nc2cc(Cl)c(Cl)cc2nc1CC(=O)c1ccccc1)c1ccccc1", "growth": "81.5%"},
      {"smiles": "Cc1cc(=O)oc2cc(O)cc(O)c12", "growth": "99.2%"},
      {"smiles": "O=C(/C(Cl)=N/O)c1ccc(-c2ccccc2)cc1", "growth": "72.3%"},
      {"smiles": "C/C(=N\\NC(=S)N1CC2CCC(CC2)C1)c1ccccn1", "growth": "-17.7% (active)"},
      {"smiles": "CCc1oc2ccccc2c1C(=O)c1cc(Br)c(O)c(Br)c1", "growth": "58.2%"},
      {"smiles": "O=C1c2ccccc2Cc2cccc(Cl)c21", "growth": "108%"},
      {"smiles": "OC(c1cc2ccc(C(F)(F)F)cc2c2cc(C(F)(F)F)ccc12)C1CCCCN1", "note": "(stereo not given)", "growth": "-100% (active)"},
      {"smiles": "Cc1ccc(NC2=CC(=O)C(=O)c3ccccc32)cc1", "growth": "13.7%"}
    ]}
  ]
}
